48 sequences from the supplement of paper PMC11417369 can be followed below.

Whole data set: some 25,000 sequences, median “ln(normalized median fluorescence intensity)” near 9.3, cut for the highest 2% near 10. For the sample, the highest values were picked, then their nearest neighbours and some sequences at random.

This assay relates to PF3D7_0420300 AP2 domain 1 (GST-tagged). The assay is described as follows: gcPBM binding intensity (ln(normalized median fluorescence intensity)); higher = stronger DNA binding. In outline: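 Each value is the highest Masliner-normalised natural-log median intensity across replicate spots of either orientation of a probe. The probes were primer-extended double-stranded 36-bp intergenic genomic sequences on an Agilent 4 × 180k array, alongside negative controls, exposed for 1 h to GST-tagged P. falciparum DNA-binding domains expressed in E. coli. Bound protein was picked up with Alexa488 anti-GST antibody and scanned at 488 nm.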
For “ATGGCCATAATATAGACACACATATATAAATATATA [CACACA_site2230]”, the “gcPBM binding intensity (ln)” value is 9.28. Regarding “AAACATTTACTATATTGTACTTAAGATCTTATCGTA [XGTACX_site3919]”, the “gcPBM binding intensity (ln)” value amounted to 9.06.

With “GATATTAAAATATGTAGTACACATATTATATCATAT [XGTACX_site4167]”, the “gcPBM binding intensity (ln)” value came out at 9.18. “CCCATGTAATATTAAACACACACTCATATAACACAA [CACACA_site7906]”: the “gcPBM binding intensity (ln)” value is 9.71. Turning to “AGCACAAGCACAAGCACACATTTATATATAAATACA [CACACA_site4642]”, the “gcPBM binding intensity (ln)” value was found to be 9.42. “TACTCCTCAATATTATGTACATATAATAGTTATAAA [XGTACX_site8551]”: the “gcPBM binding intensity (ln)” value is 9.23.

On to “TACACTTTTTTTTGTACACACTAAAAAGATTAACAA [CACACA_site6037]”, for which the “gcPBM binding intensity (ln)” value came to 9.07.

In the case of “TATAGAAGCATTCACACACACACATACATACACATA [CACACA_site1466]”, the “gcPBM binding intensity (ln)” value stood at 10.2. With GGGAAAATAAATAAAGTGCAGATATTAAAAGTTGTA, the “gcPBM binding intensity (ln)” value was 9.41. Consider “CAAATATATATTTTCTGTACAAATACAATTAATACT [XGTACX_site2694]”, for which the “gcPBM binding intensity (ln)” value is 9.13. The result for “AAAGAAAGAAAGAATACACACACACCGATATATATA [CACACA_site9246]” reads 10.2; that for “GTACCTATTTCATACACACACACACGCAAACAAACA [CACACA_site6590]”, 10.3; that for “GTACCTATTTCATACACACACACACCCAAACAAACA [CACACA_site976]”, 10.3. On to “AAAAAAAAAAAATATACACACACACCGACACATAAA [CACACA_site9270]”, for which the “gcPBM binding intensity (ln)” value was 10.1. Take “ATAAATGACAGACACACACACAAAAAAAAAAAACAA [CACACA_site2626]”: the “gcPBM binding intensity (ln)” value is 10.2. Turning to “CTCTTGTCATTTTGCACACACACATGTATAGGTTAT [CACACA_site3057]”, the “gcPBM binding intensity (ln)” value is 10.2. The same measure for “TAATAGTTATAAAATACACACCAGGCATGATAAATG [CACACA_site4335]”: 9.5; for “TATATATGTATCATTACACACATGTATACTTATTTG [CACACA_site4138]”: 9.71; for “ATCTTATATGATCACACACACACGCACAAAACAGAA [CACACA_site4913]”: 10.1. The result for “ATATATATAAAACACACACACACATGGTTTAAAACT [CACACA_site4219]” reads 10.2; that for “AATATAAATAAAAACACACACACACCCATATATATA [CACACA_site2267]”, 10.1; that for “CAACATTTGAGACACACACACATACAAACAAACAAA [CACACA_site7538]”, 10. Turning to “GTGCATATCTGATATACACACAATAAAATAGTATGT [CACACA_site7203]”, the “gcPBM binding intensity (ln)” value came to 9.33. On to “TTTCTATTTCCTTCACATCTTTTCATCTTTTTTTTT [CACACA_negctrl_site1110]”, for which the “gcPBM binding intensity (ln)” value was found to be 9.71.

With TTTTTTGTTAAGTTGGTGCAAACAATAGTTATTGAC, the “gcPBM binding intensity (ln)” value came to 8.95.

“AAAAAAAAAAAAAAAACACACACATATATATATATA [CACACA_site8571]”: the “gcPBM binding intensity (ln)” value was 9.51. Turning to “TATTGTAGAGGCAAAAGTACACATTTAATAATTTCC [XGTACX_site1151]”, the “gcPBM binding intensity (ln)” value worked out at 9.23. Consider “TATAAAAATAAAAAAAGTACACATAAAAATATATAT [XGTACX_site5189]”, for which the “gcPBM binding intensity (ln)” value worked out at 9.62. As to “CTTGTCATTTGGCACACACACATGTATAGGTTATTA [CACACA_site5656]”, the “gcPBM binding intensity (ln)” value was determined as 9.9. Turning to “TATATATTTCATAATACACACGAAAAAAAAAAAAAA [CACACA_site8972]”, the “gcPBM binding intensity (ln)” value worked out at 9.31. As to “GTGTTTTTATGTGAATGTACATATTTACTATCACAC [XGTACX_site2388]”, the “gcPBM binding intensity (ln)” value was found to be 9.56. As to “TAAAAAATAAAAATTGCACACTAAAAAATTACGCAC [CACACA_site9129]”, the “gcPBM binding intensity (ln)” value was determined as 9.48. The result for “TTATATAACATTATTTGTACATATAAAATATGGATG [XGTACX_site8526]” reads 9; that for “AAAAAAAAAGTATTATGTACATAAAAATAAAAAAAT [XGTACX_site4166]”, 9.42; that for “AAATAAAACAGACACACACACACATACACAAAAAAA [CACACA_site7753]”, 10.2.

With “CAAACCCACCAACACACACACACAAAAATGATTAAA [CACACA_site2432]”, the “gcPBM binding intensity (ln)” value worked out at 9.82.

As to “TATATAAATAGACACACACACACATATAAATAAATA [CACACA_site7855]”, the “gcPBM binding intensity (ln)” value worked out at 10.2.

As for “AAAATTCATATATACACACACGCACATATATATATA [CACACA_site90]”, the “gcPBM binding intensity (ln)” value turned out to be 9.85. For “AGGATATATAATTAAGTGCATTAATTCAAAATAAAA [GTGCAC_site9702]”, the “gcPBM binding intensity (ln)” value turned out to be 9.17. Consider “AAAAAAAAAAAACACACACACAAATACAAATACATA [CACACA_site415]”, for which the “gcPBM binding intensity (ln)” value was 10.2.

Regarding “ATTACATTTTTGTTTTGTACATATATTTTATAAACA [XGTACX_site494]”, the “gcPBM binding intensity (ln)” value was determined as 9.34. For the sequence “AATTAGATACTAACAAGTACATATATATATATATAT [XGTACX_site2252]”, the “gcPBM binding intensity (ln)” value was determined as 9.59.

For “CAAACAAACGGACACACACACACACCCAAAAATGAT [CACACA_site5363]”, the “gcPBM binding intensity (ln)” value was 10.1. Take “AAAAAATAAATAAATACACACAAATCTATATTTATA [CACACA_site7243]”: the “gcPBM binding intensity (ln)” value was determined as 9.51. Regarding “ATTATAAATAAAATATGTACATATGTATAAATACAT [XGTACX_site4002]”, the “gcPBM binding intensity (ln)” value was 9.21.

As to “ATATATCATAATAGAGGTACACATATTATATATATA [XGTACX_site782]”, the “gcPBM binding intensity (ln)” value came to 9.29. Turning to “AAAAAAAAAAAAAAAACACACAGAAATATATATATA [CACACA_site4611]”, the “gcPBM binding intensity (ln)” value came to 9.55.

For “ATAATTATATTTTATTCACACATCGTTATATAGTAA [CACACA_site4743]”, the “gcPBM binding intensity (ln)” value came to 9.31.
